# Measured values: PubChem BioAssay
# Calls of active or inactive are those of the source.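 How the source made its calls: active means inhibition above the hit cutoff set in the earlier primary screen (cut at about 27% in these data); inactive means the rest.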
# Molecular target: Protein phosphatase methylesterase 1 (Homo sapiens) (UniProt Q9Y570)
# Assay: PME-1 inhibitor activity retest, confirmation, biochemical, fluorescence polarization, FP-Rh probe, triplicate (AID 2171);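 further: 0% = enzyme with DMSO and 100% = wells lacking PME-1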
# Details: recombinant PME-1, FP-Rh probe fluorescence polarization; at 5.9 µM; active compounds read high
# Sequence of Protein phosphatase methylesterase 1 (Homo sapiens) (Q9Y570 whole entry, looked up): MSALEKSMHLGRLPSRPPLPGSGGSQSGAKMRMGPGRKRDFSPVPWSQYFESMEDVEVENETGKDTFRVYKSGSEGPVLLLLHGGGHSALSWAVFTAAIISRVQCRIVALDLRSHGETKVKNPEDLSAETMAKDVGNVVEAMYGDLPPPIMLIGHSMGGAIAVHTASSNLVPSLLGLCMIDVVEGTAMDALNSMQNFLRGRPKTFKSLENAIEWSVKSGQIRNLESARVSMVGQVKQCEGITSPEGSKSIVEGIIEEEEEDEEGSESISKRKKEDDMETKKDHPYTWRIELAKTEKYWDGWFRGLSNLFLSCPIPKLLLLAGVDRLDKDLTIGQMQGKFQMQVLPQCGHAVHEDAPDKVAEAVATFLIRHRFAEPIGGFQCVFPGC
row,SMILES,inhibition
1,Cc1nn(-c2ccccc2)c2sc(-c3n[nH]c(=S)o3)cc12,43.8% (active)
2,O=C(NNc1c2ccccc2nc2ccccc12)c1cccc(O)c1,36% (active)
3,O=C(O)/C(CC(=O)c1ccc(Cl)cc1)=N/Nc1ccc([N+](=O)[O-])cc1[N+](=O)[O-],42.7% (active)
4,COC(=O)c1ccccc1C(=O)c1ccc2c(c1)NC(=O)CO2,7.04% (inactive)
5,CCc1cc(/C(Cc2ccc3ccccc3n2)=N\O)c(O)cc1O,30.8% (active)
6,Nc1[nH]n(-c2ccccc2)c(=O)c1N=Nc1ccc2ncsc2c1,31.1% (active)
7,Cc1[nH]c2ccccc2c1/C=N/NC(=O)c1cc(-c2ccncc2)nc2ccccc12,23% (inactive)
8,Nc1[nH]n(-c2ccccc2)c(=O)c1N=Nc1ccc2c(c1)OCCO2,34.5% (active)
9,N#CC1=C(N)C(C#N)(C#N)C(c2ccncc2)C2CN(C(=O)OCc3ccccc3)CC=C12 (stereo not given),28.3% (active)
10,Cc1ccc(C(=O)N/N=C/c2ccc(-c3ccc(Br)cc3[N+](=O)[O-])o2)o1,33.1% (active)
11,CCN(CC(=O)Nc1c(F)cccc1F)C(=O)CCc1ccc(OC)cc1,6.49% (inactive)
12,CCOc1ccc(C(=O)NC(C)CCc2ccccc2)cc1 (stereo not given),-6.46% (inactive)
13,CC(=O)Oc1ccc2c(c1)Oc1cc(OC(C)=O)ccc1C21OC(=O)c2ccccc21,148% (active)
14,CCCn1c(CCC(=O)Nc2ccccc2Cc2ccccc2)nc2cc(S(=O)(=O)N3CCOCC3)ccc21,45.4% (active)
15,Oc1nc(Nc2ccccc2)sc1/C=C1\C=Nc2ccccc21,-2.4% (inactive)
